Screens: PubChem, several laboratories
DAX1 inh-1 – inhibits human nuclear receptor DAX1; P51843; HEK293 Gal4-DAX1 luciferase reporter, luminescence; inhibition, % at 6.75 µM; 340,000 tested, 0.99% active; AID 504766;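 active means inhibition above the mean over all tested compounds plus 3 SD, cut at about 4.2% in these data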;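 further: 0% = DAX1-transfected cells with DMSO and 100% = empty-vector control cells with DMSO; inhibition shows as a rise in luminescence from relieved DAX1 repression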
Target sequence (P51843 207-470 limits assumed): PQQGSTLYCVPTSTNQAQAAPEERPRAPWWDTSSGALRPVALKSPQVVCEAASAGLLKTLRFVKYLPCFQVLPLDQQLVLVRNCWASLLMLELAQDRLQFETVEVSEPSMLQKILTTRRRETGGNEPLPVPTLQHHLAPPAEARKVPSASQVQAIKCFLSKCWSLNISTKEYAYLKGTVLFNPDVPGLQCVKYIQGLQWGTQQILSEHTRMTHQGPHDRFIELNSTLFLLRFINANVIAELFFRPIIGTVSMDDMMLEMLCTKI
hcDAF-12 act – activates DAF-12 receptor from parasite H. contortus; HEK293 hcDAF-12 lit1-tk-luc reporter, luminescence; 0% DMSO, 100% Δ7-dafachronic acid; activation, % at 6.8 µM; 370,000 tested, 1.4% active; AID 652067;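 active means activation above the mean of all tested compounds plus 3 SD, cut at about 5.5% in these data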;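 further: 100% = response to 3 µM Δ7-dafachronic acid high control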
hgDAF-12 ag – hgDAF-12 agonism, primary luciferase screen. HEK293 GAL4-hgDAF12 UAS-luciferase reporter, agonist luminescence; normalized to butyrate control. activation, % at 6.8 µM. AID 687014. 370,000 tested, 1.8% active;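 active means activation above a cutoff set at the mean of all screened compounds plus 3 SD, cut at about 10% in these data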;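 further: 0% = DMSO wells and 100% = sodium butyrate wells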
ssDAF12 agonist – activates DAF-12 receptor from parasite S. stercoralis | HEK293 ssDAF-12/GRIP1 lit1-tk-luc reporter, luminescence; % of 3 µM dafachronic acid response | activation, % at 6.8 µM | 370,000 tested, 1% active | AID 652126;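 active means activation above the mean over all tested compounds plus 3 SD, cut at about 0.9% in these data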;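 further: 0% = DMSO-only wells and 100% = 3 µM delta7-dafachronic acid wells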
PolyA inh – inhibitors of polyadenylation in S. cerevisiae; S. cerevisiae SKY197-pL101 polyadenylation reporter, beta-gal luminescence; efflux-impaired pdr1/pdr3 knockout yeast; score 100 = 6 SD above DMSO; activity score, % at 12 µM; 300,000 tested, 0.02% active; AID 1875;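 active means lowest replicate activity score at least 50, where 100 means six control SD above control mean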;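 further: yeast exposed to compound for 9 h at 30 °C; higher score means more reporter readthrough which indicates perturbed polyadenylation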
DAX1 inh-2 – inhibitors of DAX1 repression of SF-1 activated StAR promoter; HEK293T StAR-luciferase reporter, SF-1/DAX-1 repression relief; inhibition, % at 6.8 µM; 370,000 tested, 1.1% active;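 active means inhibition above the mean over all tested compounds plus 3 SD, cut at about 3.6% in these data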;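 further: 0% = DAX-1 cells with DMSO and 100% = cells lacking DAX-1 with DMSO; higher inhibition means more luminescence from relief of DAX-1 repression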
* = called active by the depositor; nt = no result given. This is a sample that favours compounds with a hit; in the whole collection about 4.1% have one here.

SMILES	DAX1 inh-1	hcDAF-12 act	hgDAF-12 ag	ssDAF12 agonist	PolyA inh	DAX1 inh-2
CCOc1cc(/C=N/Nc2ccccc2Cl)ccc1OCC(=O)O	-1	6.3*	0	0	nt	2
N#Cc1cc2cc3c(cc2nc1SCC(=O)N1CCOCC1)OCO3	6.6*	4	7	-1	11	1
Cc1nc2ccccn2c1C(=O)Nc1ccc(Cl)cc1	-1	3	8	-1	-26	1
CCCCn1c(SCCN2CCCCC2)nc2c1c(=O)n(C)c(=O)n2C	1	0	1	-1	nt	0
CC(=O)N1CCC(C(=O)Nc2ccc3c(c2)CCC3)CC1	4	1	-1	-1	3	0
Cc1cc(NC(=O)c2ccc(-c3ccccc3[N+](=O)[O-])o2)no1	0	-1	4	-1	nt	1
COc1cc(/C=C/c2cc[n+](C)cc2)ccc1OCC(=O)Nc1ccccc1	2	1	1	-1	16	0
CC1=C(C(=O)Nc2ccc(C)cc2C)C(c2ccc(Cl)cc2)n2nc(C(=O)OC(C)C)nc2N1 (stereo not drawn)	4.4*	-2	0	-1	0	0
CCN(C)c1ccc(/C=N\n2nnnc2N)cc1	1	0	12*	-1	10	-1
COC1=C[C@H](C(=O)NCc2ccc(OC)cc2)C(C)C(c2ccccc2)CC1=O (stereo partly drawn)	nt	-1	3	-2	nt	1
CC(C)C[C@H](N)C(=O)N1CCC(C(=O)N[C@H](C(=O)NCc2ccc(F)cc2)C(C)C)CC1	2	-1	1	-1	15	-1
O=C(NC1CCC1)c1ccc(C#Cc2cccc(F)c2)nc1	nt	2	11*	-1	nt	0
O=[N+]([O-])c1ccc(C(O)CSC(=S)N2CCCCC2)cc1 (stereo not drawn)	5.4*	1	7	0	6	0
COCCCNC(=S)NNC(=O)C1CC1c1ccc(C(C)(C)C)cc1 (stereo not drawn)	5.2*	0	3	-2	-1	0
COc1ccc(S(=O)(=O)CCC(=O)NC2CCCCC2)cc1	0	1	-1	0	4	-1
O=C(O)C1CC=CCC1C(=O)NCc1cn2ccccc2n1 (stereo not drawn)	0	0	1	1.1*	-9	0
CC(C)CCOCC(=O)Nc1cccc(C(=O)O)c1	-2	4	12*	0	-7	3
COc1ccc(C2c3[nH]c4ccccc4c3CCN2C(=O)c2cn3ccccc3n2)c(F)c1 (stereo not drawn)	0	4	1	1.5*	6	0
COc1cccc(CNC(=O)c2cc3c(c(-c4cccc(-c5cccc(C#N)c5)c4)n2)[C@H](CCO)N(S(=O)C(C)(C)C)C3)c1 (stereo partly drawn)	nt	-4	-5	-1	nt	-4
C[C@H]1[C@@H](OC(=O)Nc2cccc(C(F)(F)F)c2)CC[C@@]23CCCN2C(=O)CCC[C@@H]13	nt	-4	-1	-2	nt	nt
CC1CCN(C(=O)Cn2c(=O)oc3cc(S(=O)(=O)N4CCCCC4)ccc32)CC1	4.9*	-1	-1	-1	-2	2
COc1ccc(N=Nc2ccc(N)nc2N)cc1	4.6*	5	11*	0	-9	3
O=C(NCc1ccco1)c1ccc2sc([C@H]3C[C@H](O)[C@@H](CO)O3)nc2c1	nt	-1	3	-1	nt	1
CCOC(=O)C1CCCN(C(=O)/C=C/c2ccccc2)CC1 (stereo not drawn)	nt	1	3	-1	nt	-1
CSCCC(N=C(NS(=O)(=O)c1ccc(Br)cc1)c1ccccc1)C(=O)O (stereo not drawn)	-1	-1	4	-1	20	1
SMILES	DAX1 inh-1	hcDAF-12 act	hgDAF-12 ag	ssDAF12 agonist	PolyA inh	DAX1 inh-2
NC(=O)CSc1nnc(-c2ccc(O)cc2)n1Cc1ccco1	9.2*	0	0	-1	-5	0
O=C(COC(=O)CCS(=O)(=O)c1ccc(Cl)cc1)Nc1ncc(Cl)cc1Cl	4.8*	0	-1	0	14	0
Cc1ccc(/C=N\NC(=O)COc2ccc(C)cc2[N+](=O)[O-])cc1	7.0*	0	1	-1	-39	0
CCN(Cc1ccccc1)c1cc2c(c3c1ccn3C)C1CCC2O1 (stereo not drawn)	nt	0	-3	0	nt	-2
Cc1nnc2sc(-c3ccc(N(C)C)cc3)nn2c1=O	2	4	12*	0	-17	1
Cc1csc2nc(CCNS(=O)(=O)c3cccs3)cn12	0	1	13*	-1	1	3
Cc1ccc(C=Nc2ccccc2C(N)=O)cc1	1	5.9*	12*	0	1	0
COc1ccc(NS(=O)(=O)NC(=O)c2c[nH]c3ccccc23)cc1	0	5.8*	2	-1	-8	0
O=C(CCc1nc(-c2ccc(Cl)cc2)no1)NCc1ccccc1CN1CCOCC1	-1	0	3	-1	nt	0
COCCCn1c(=O)c2ccccc2n2c(=S)[nH]nc12	0	-1	0	-1	-22	0
CCCC(=O)Nc1ccc(C#Cc2ccccc2)cc1	1	-1	12*	-1	-22	2
c1ccc2c(c1)Nc1cc3ccccc3cc1O2	1	4	5	0.9*	nt	0
Cc1ccc(C)c(OCc2ccc(C(=O)Nc3ccc([N+](=O)[O-])cn3)o2)c1	-1	-3	-4	-1	nt	-4
Cc1ccc(-c2cc(N)n(-c3ccc(C)cc3)n2)cc1	2	2	6	0	1	2
COc1ccc(OC)c(/C=N/NC(=O)c2cnccn2)c1	4.4*	1	1	-1	-6	0
COc1ccc(-c2ccc(C(=O)Nc3cccc(C(C)=O)c3)c3occc23)c(C)c1	nt	-5	0	-2	nt	-4
C=CCOC(=O)c1sc(NC(=O)c2ccco2)nc1C	2	5	11*	0	-9	3
CC(C)COCc1ccc(O)c2ncccc12	-1	1	-3	0	-25	0
O=C(NCC1CCCO1)c1cccc2ccccc12 (stereo not drawn)	2	-2	3	0	0	0
COC(=O)c1cc(-c2ccc(Br)cc2)on1	0	2	2	0	1	0
COc1ccc(CNC(=S)Nc2ccccc2F)cc1	1	0	-1	-1	11	0
CCOC(OCC)c1cc2ccccc2cn1	0	2	3	2.2*	nt	0
CCCCNC(=O)C[C@H]1C[C@@]2(C(=O)OC)C(=C[C@H](C(C)C)O[C@@H]2C2CC2)N(Cc2cccc3ccccc23)C1=O	nt	-3	0	-1	nt	-1
CCOc1cc(C2NN=C(c3ccccc3)S2)ccc1OCc1ccc(F)cc1 (stereo not drawn)	3	4	12*	1.1*	1	2
